Source: the supplement of paper PMC8728848
Many of the other results were omitted from the sample, so the strongest signals are more common in it than they were.

Key:
Assay in all cases: glycan array binding signal (z-score within array); higher = stronger binding
Conditions in all cases: glycan notation: IUPAC condensed, linker removed
[1] = target: GlcNAc(b1-2)Man(a1-3)[GlcNAc(b1-2)Man(a1-6)]Man(b1-4)GlcNAc(b1-4)[Fuc(a1-6)]GlcNAc
In short: (§1)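 Negative Z-scores can be read as non-binding. The Z-score is calculated within each array and then averaged across arrays of one protein sequence at different concentrations or buffers and across linkers. Arrays, 3228 in all, were curated from the Consortium for Functional Glycomics database and kept only where the protein sequence was available.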

[2] = target: GlcNAc(b1-3)Gal(b1-4)GlcNAc(b1-2)Man(a1-3)[GlcNAc(b1-3)Gal(b1-4)GlcNAc(b1-2)Man(a1-6)]Man(b1-4)GlcNAc(b1-4)GlcNAc
In short: as §1

[3] = target: GlcNAc(b1-3)Gal(b1-4)GlcNAc(b1-3)Gal(b1-4)GlcNAc(b1-2)Man(a1-3)[GlcNAc(b1-3)Gal(b1-4)GlcNAc(b1-3)Gal(b1-4)GlcNAc(b1-2)Man(a1-6)]Man(b1-4)GlcNAc(b1-4)GlcNAc
In short: as §1

[4] = target: GlcNAc(b1-3)Gal(b1-4)GlcNAc(b1-3)Gal(b1-4)GlcNAc(b1-2)Man(a1-3)[GlcNAc(b1-3)Gal(b1-4)GlcNAc(b1-3)Gal(b1-4)GlcNAc(b1-2)Man(a1-6)]Man(b1-4)GlcNAc(b1-4)[Fuc(a1-6)]GlcNAc
In short: as §1

[5] = target: GlcNAc(b1-3)Gal(b1-4)GlcNAc(b1-3)Gal(b1-4)GlcNAc(b1-2)[GlcNAc(b1-3)Gal(b1-4)GlcNAc(b1-3)Gal(b1-4)GlcNAc(b1-6)]Man(a1-6)[GlcNAc(b1-3)Gal(b1-4)GlcNAc(b1-3)Gal(b1-4)GlcNAc(b1-2)Man(a1-3)]Man(b1-4)GlcNAc(b1-4)[Fuc(a1-6)]GlcNAc
In short: as §1

[6] = target: Man(a1-2)Man(a1-6)[Man(a1-3)]Man(a1-6)[Man(a1-2)Man(a1-2)Man(a1-3)]Man
In short: as §1

[7] = target: Neu5Ac(a2-3)Gal(b1-3)GalNAc(b1-4)[Neu5Ac(a2-8)Neu5Ac(a2-3)]Gal(b1-4)Glc
In short: as §1

[8] = target: Neu5Ac(a2-3)Gal(b1-3)GlcNAc6S
In short: as §1

[9] = target: Neu5Ac(a2-3)Gal(b1-3)]Neu5Ac(a2-3)Gal(b1-4)]GlcNAc
In short: as §1

[10] = target: Neu5Ac(a2-3)Gal(b1-4)GlcNAc(b1-6)[Gal(b1-3)]GalNAc
In short: as §1

[11] = target: Neu5Ac(a2-6)GalNAc(b1-4)GlcNAc
In short: as §1

[12] = target: Neu5Ac(b2-6)Gal(b1-4)GlcNAc
In short: as §1

[13] = target: Neu5Ac(b2-6)GalNAc
In short: as §1

[14] = target: Neu5Gc(a2-3)Gal(b1-4)GlcNAc(b1-3)Gal(b1-4)GlcNAc(b1-2)Man(a1-3)[Neu5Gc(a2-3)Gal(b1-4)GlcNAc(b1-3)Gal(b1-4)GlcNAc(b1-2)Man(a1-6)]Man(b1-4)GlcNAc(b1-4)GlcNAc
In short: as §1

[15] = target: Neu5Gc(a2-8)Neu5Gc(a2-3)Gal(b1-4)GlcNAc
In short: as §1

B1: InvD YPIII (Yersinia pseudotuberculosis), B1JSC0 (protein)
chain: MIKYFSFFKKPEPIVGILPNRQSHHILPTHIRRVAWGTLLLQLFIPLSVSFSPAIAAMKASKADTMVSYSSTEPYVLGSGETVAMVAKKYGITVDELKKINIYRTFSRPFTALTTGDEIDIPRKASPFSVDNNKDNRLSVENTLAGHAVAGATALSNGDVAKSGERMVRSAASNEFNNSAQQWLSQFGTARVQLNINDDFHLDGSAADVLIPLYDNEKSILFTQLGARNKDSRNTVNMGAGVRTFQGNWMYGANTFFDNDLTGKNRRIGVGAEAWTDYLKLSANNYFGITDWHQSRDFIDYNERPANGYDLRAEAYLPSYPQLGGKAMYEKYRGDDVALFGKDNRQKNPHAITAGVNYTPIPLVTIGAEHRAGKGGQNDSNINFQLNYRLGETWQSHIDPSAVAASRTLAGSRYDLVERNNHIVLDYQKQNLVRLSLPDSLAGDPFSQLSVTAQVTATHGLERIDWQSAELMAAGGVLKQTSKNGLEITLPEYQMNRTGGNSYILNAIAYDTQGNASSQASMLITVNAQKINIANSTLVAVPINIEANNSDTSVVTLTLKDDNNIPVTGQDVTFLSPLGTLSAMTDSGNGVYTATLTAGTVSGTTAVSSNINGSALDMTPATVTLNGNSGELSITHSMLVAAPVNIEANGSDTSVVTLTLRDSNNNPVTGQTVTFAGTLGTLGAVTEGSSGVYTATLTAGIMVGTSSITASVNSTALGVTPATVTLNGDSGNLSTTNSTLVAAPVNIEANSSDTSVVTLTLRDNNNNPVTGQTVVFTSTLGTLGNVTEQASGVYTATLTAGTVSGVASLSVSVGGNALGVTPATVTLNGDSGNLSTTNSTLVAAPVNIEANSSDTSVVTLTLRDNNNNPVTGQTVNFAGTLGTLGTVSEGSSGVYTTTLTAGTVAGVASLSVNVGGNALGVTPATVTLNGNSGNLSATNSTLVAAPVNIEANSSDTSVVTLTLRDNNNNPVTGQTVAFTSTLGTLGNVTEQASGVYTATLTAGTVSGVASLSVSVNSNALGVTPATVTLNGDSGNLSTTNSTLVAAPVNIEANSSDTSVVTLTLRDNNNNPVTGQTVAFTSTLGTLGNVTEQASGLYTATLTAGTVSGVASLSVNVGGNALGVTPATVTLNGDSGNLSATNSTLVAAPVNIEANSSDTSVVTLTLRDNNNNPVTGQTVAFTSTLGTLGNVTEQASGLYTATLTAGTVSGVASLSVNVGGTALGVTPATVTLNGDSGNLSTTNSTLVAAPVNIEANSSDTSVVTLTLRDNNNNPVTGQTVAFTSTLGTLGNVTEQASGLYTATLTAGTVSGVASLSVSVNSTALGVTPATVTLNGDSGNLSTTNSTLVAAPVNIEANSSDTSVVTLTLRDNNNNPVTGQTVAFTSTLGTLGNVTEQASGVYTATLTAGTVAGVASLSVNVGGNALGVTPATVTLNGDSGNLSTTNSTLVAAPVNIEANSSDTSVVTLTLRDNNNNPVTGQTVAFTSTLGTLGNVTEQASGVYTATLTAGTVSGVASLSVSVGSSALGVTPATVTLNGDSGNLSTTNSTLVAAPVNIEANNSDTSVVTLTLRDNNNNPVTGQTVAFTSTLGTLGNVTEQASGVYTATLTAGTVSGVASLSVSVNSNALGVTPATVTLNGDSGNLSTTNSTLVAAPVNIEANSSDTSVVTLTLRDNNNNPVTGQTVVFTSTLGTLGNVTEQASGLYTATLTAGTVSGVASLSVSVGGNALGVTGNITLAPGALDAARSILAVNKPSINADDRIGSTITFTAQDAQGNAITGLDIAFMTDLENSQIMTLVDHNDGTYTANINGTQTGIANIAVQSSGATIAGLAATMVTITPGAWNTTQATPVMTVALPITTCQSSSGVYKRYYIGIVTHELYDNYGNEISGILTYNLGAGRYTTVTSQNSSVSGSNGLTRRSNSPVSHFILTSDAYTSQAACYAERIANVNVTITVTAITDDFKTSAVNKVFILGTGSN
glycan array binding signal (z-score) [1]: 0.422
glycan array binding signal (z-score) [2]: -0.006
glycan array binding signal (z-score) [3]: 5.11
glycan array binding signal (z-score) [4]: 2.68
glycan array binding signal (z-score) [5]: 4.27
glycan array binding signal (z-score) [6]: -0.216
glycan array binding signal (z-score) [7]: -0.165
glycan array binding signal (z-score) [8]: -0.22
glycan array binding signal (z-score) [9]: 0.034
glycan array binding signal (z-score) [10]: 0.162
glycan array binding signal (z-score) [11]: -0.312
glycan array binding signal (z-score) [12]: -0.095
glycan array binding signal (z-score) [13]: 0.163
glycan array binding signal (z-score) [14]: 0.122
glycan array binding signal (z-score) [15]: -0.373
